Screening results deposited in PubChem by National Center for Advancing Translational Sciences (NCATS).
This is a sample that favours compounds with a hit; in the whole collection about 18% have one here.
PLK1 PBD inh: PLK1 (human) polo-box domain binding inhibition | Plk1 PBD binding of FITC phosphopeptide, fluorescence polarization | Potency, µM, most hits filed as inhibitors | 360,000 tested, 2.8% active; further: series mostly up to about 57 µM; nearly all actives have a fitted effect of over 65% in size
VDR inhibitor: vitamin D3 receptor (human) inhibition | P11473 | VDR-SRC2-3 peptide fluorescence polarization, 2 h | Potency, µM, actives largely listed as inhibitors | 400,000 tested, 0.93% active
Target sequence (P11473 whole entry, looked up): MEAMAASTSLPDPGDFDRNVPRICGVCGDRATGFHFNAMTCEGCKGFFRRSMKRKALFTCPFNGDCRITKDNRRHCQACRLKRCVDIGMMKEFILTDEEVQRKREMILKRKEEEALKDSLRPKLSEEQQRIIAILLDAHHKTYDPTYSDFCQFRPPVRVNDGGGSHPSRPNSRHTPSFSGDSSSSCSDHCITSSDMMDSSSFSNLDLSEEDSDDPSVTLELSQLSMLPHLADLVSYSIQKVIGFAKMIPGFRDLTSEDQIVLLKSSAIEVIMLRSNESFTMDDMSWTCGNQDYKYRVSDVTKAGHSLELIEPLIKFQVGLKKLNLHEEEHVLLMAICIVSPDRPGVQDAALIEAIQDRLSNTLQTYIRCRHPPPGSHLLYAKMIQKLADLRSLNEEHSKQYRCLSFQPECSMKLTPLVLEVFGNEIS
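Inhibition of the VDR/SRC2-3 peptide interaction is quantified by fluorescence polarization. Compounds (23 nl, pintool) incubate with the reagents for 2 hours at ambient room temperature.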
GCN5L2 inh: inhibitors of human GCN5L2 histone acetyltransferase; GCN5L2 HAT assay, ThioGlo1 CoA-SH fluorescence; Q92830; 390,000 tested, 0.21% active; Potency, µM (highest dose often 58.9 µM), most hits filed as inhibitors; AID 504327
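qHTS, 1536-well. 20nM enzyme, pH 7.5 HEPES/EDTA/Tween-20 buffer; 15 min compound preinc., RT. Start: 75uM H3(1-25), 70uM AcCoA, 50uM ThioGlo1. Read Ex340/Em540 at t=0 (autofluorescence flag) and t=20 min.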
TDP1 cell noCPT: qHTS for Inhibitors of human tyrosyl-DNA phosphodiesterase 1 (TDP1): qHTS in cells in absence of CPT | DT40 Tdp1-/- hTDP1 cells, no CPT, ATP luminescence, 48 h | Potency, µM (series often up to 46.2 µM), actives largely listed as inhibitors | 420,000 tested, 15% active; further: nearly all actives have a fitted effect of over 55% in size
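Luminescent ATP content (CellTiter-Glo) served as the growth readout. Knockout chicken DT40 cells expressing human TDP1 were exposed to compounds without camptothecin for a minimum 48 hr at 37 °C.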
TDP1 cell CPT: DT40-hTDP1 cell growth loss with CPT; chicken DT40 Tdp1-/-;hTDP1 cells + 20 nM CPT, ATP luminescence, 48 h; 420,000 tested, 12% active; Potency, µM (highest dose often 46.2 µM), usual class: inhibitors; further: nearly all actives have a fitted effect of over 55% in size
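Chicken DT40 Tdp1-/- cells stably complemented with human TDP1 were seeded at 400 cells/well in medium containing 20 nM camptothecin, exposed to pin-transferred compounds, and grown at 37 °C for at least 48 hr. Viability was read as ATP luminescence.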
TDP1 block: TDP1 (human) enzyme inhibition | Q9NUW8 | Potency, µM (highest dose often 130 µM), actives largely listed as inhibitors | recombinant TDP1, AlphaScreen DNA substrate cleavage | AID 485290 | 350,000 tested, 0.28% active; further: nearly all actives have a fitted effect of over 40% in size
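Here, a 5' biotin and 3' phosphotyrosine-FITC DNA oligonucleotide reports Tdp1 activity: intact substrate bridges AlphaScreen beads, while cleavage leaves a 3' phosphate and drops signal. All incubations at room temperature.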
Hits are given with their value; – = inactive; ? = inconclusive; · = no result shown; ! = not active in a repeat; [ ] = another dose, or the depositor's remark. The call rests on the fitted dose curve; in most records, active means well fitted curve in the direction sought with a large enough effect; inconclusive means small, poorly fitted or top-dose-only effect, or another doubt; inactive means no such curve, though single readings can be large; an effect the other way counts as inactive or inconclusive.

SMILES	PLK1 PBD inh	VDR inhibitor	GCN5L2 inh	TDP1 cell noCPT	TDP1 cell CPT	TDP1 block
CC1CCN(CC(O)CN2c3ccccc3Sc3ccccc32)CC1 (stereo not drawn)	–	–	–	18µM	?	·
Cc1ccc(CNC(=O)CCSCc2ccccc2C)cc1	–	–	–	–	–	·
COc1cc2sc3ccc(C#Cc4ccccn4)cc3c(=O)c2cc1OC	–	–	·	?	–	·
Cc1oc(-c2cc(F)ccc2F)nc1CN1CCN(c2cnccn2)CC1	–	–	–	–	–	–
O=C(CCBr)Nc1cccc2cccnc12	·	–	·	·	·	–
COc1ccc(NC(=O)c2cccc(S(=O)(=O)N(C)c3ccccc3)c2)cn1	–	–	–	16µM	16µM	–
O=C(CN1Cc2ccccc2OC(c2ccccc2)C1)NCc1cccnc1 (stereo not drawn)	·	·	·	?	–[9.04 µM]	·
Cc1ccc(C(=O)NCC(=O)OC(C)C(=O)Nc2ccc(N3CCOCC3)cc2)s1 (stereo not drawn)	–	–	–	–	–	–
CN(C)S(=O)(=O)c1cccc(NC(=O)CSc2cccc3cccnc23)c1	11µM	–	–	3.3µM	3.7µM	–
O=C(O)CN(CC(=O)O)c1ccccc1OCCOc1ccccc1N(CC(=O)O)CC(=O)O	·	–	–	·	·	–
CC(C)(C)NC(=O)c1cccc(NC(=O)c2ccc(NC(=O)c3ccco3)cc2)c1	–	–	–	?	13µM	–
Cn1nnc2c(N3CCN(c4ccccc4Cl)CC3)ncnc21	·	–	–	?	?	–
Cc1cc(NC(=O)COn2nnc3ccc(S(C)(=O)=O)cc32)ccc1Br	–	–	–	16.4µM	?	–
COc1ccccc1C=CC(=O)C=Cc1ccccc1OC	–	?	·	3.3µM	4.6µM	·
CCOC(=O)c1sc2nc(C)[nH]c(=S)c2c1C	–	–	–	21µM	?	–
COc1cccc(Cn2c(=O)n(-c3ccc(C)c(F)c3)c(=O)c3sc4ccccc4c32)c1	·	–	–	?	?	–
COc1ccc(-c2csc3nc(C)nc(N4CCN(c5ccc(C(C)=O)cc5)CC4)c23)cc1OC	–	–	–	?	–	–
C[C@@H]1CN([C@@H](C)CO)C(=O)c2cc(Br)cnc2O[C@H]1CN(C)C(=O)C1CC1	–	·	·	–	–	·
CC12CCC(=O)N1C(C(=O)NCCN1C(=O)S/C(=C\c3ccc(F)cc3)C1=O)CS2 (stereo not drawn)	–	–	–	?	?	·
COc1ccccc1C(=O)NCC(=O)OCC(=O)Nc1ccc2[nH]c(=O)[nH]c2c1	–	–	–	–	–	–
O=C1CC(/C=C/c2ccncc2)=Nc2ccccc2N1	–	–	–	5.8µM	5.8µM	–
Cc1cccc(NC(=O)c2ccc(S(=O)(=O)N3CCC(C)CC3)cc2)n1	–	–	–	16µM	?	–
COc1ccc(CNC(=O)c2nc(Cn3nc(C)c(Br)c3C)no2)cc1OC	·	–	–	?	–	–
Cc1ccc2oc(Nc3nc(-c4ccccc4)cc(=O)[nH]3)nc2c1	–	–	–	4.61µM	3.26µM	–
CCN(CC)CCCCCCCCOC(=O)c1cc(OC)c(OC)c(OC)c1	–	–	–	22µM!	?	–
SMILES	PLK1 PBD inh	VDR inhibitor	GCN5L2 inh	TDP1 cell noCPT	TDP1 cell CPT	TDP1 block
Cc1cc(C(=O)NCc2ccc(Cl)cc2)n(-c2ccccc2)n1	–	?	–	?	–	·
COc1cccc(C(=O)Nc2nnc(-c3ccc(F)cc3)o2)c1	–	–	–	9.2µM	10µM	·
CN(C)c1ccc(/C=C/c2ccnc3ccccc23)c(N)c1	·	·	·	0.63µM	0.63µM	·
Cc1cccc(-n2ncc3c2CCCC3NC(=O)CC(F)(F)F)c1C (stereo not drawn)	–	–	–	?	?	·
CC(=O)c1ccc(-c2c(C)cc3oc(=O)cc(-c4ccccc4)c3c2C)cc1	–	?	–	23.1µM	18.4µM	–
COC(=O)/C=C/c1ccc(C(=O)NCC(=O)N[C@@H](CCC(=O)OC)C(=O)N[C@@H](CC(C)C)C(N)=O)cc1	·	–	–	–	–	–
Cn1cc(S(=O)(=O)N2CCCCCC2)cc1C(=O)N1CCN(c2cccc(C(F)(F)F)c2)CC1	·	–	–	23µM	16µM	–
CN(Cc1ccccc1)Cc1nc2scc(-c3ccccc3)c2c(=O)[nH]1	–	–	–	?	13µM	–
Cc1c(C(=O)Nc2cccc(C(F)(F)F)c2)oc2ccc(S(=O)(=O)N3CCC4(CC3)OCCO4)cc12	·	–	–	9.2µM	15µM	–
Cc1cnc(CNc2ncnc3ccc(-c4ccccc4C#N)cc23)cn1	·	–	–	–	–	–
CCOCCCNC(=S)NCCCNc1nc2c(C)cc(C)cc2cc1C#N	24µM	?	–	18µM	8.2µM	–
Cn1c(-c2ccsc2)c(-c2cccs2)c2cc(Br)ccc21	–	–	20µM	?	?	–
CCN(CC)c1cc(C)c2cc(NC(=O)c3cccc(OC)c3)ccc2n1	·	–	–	?	?	–
C=COc1ccc(N2C(=O)c3ccccc3OC2C)cc1 (stereo not drawn)	–	–	–	21µM	?	·
Cc1ccc(-n2c(-c3ccc(Cl)cc3)c[n+]3c2CCC3)cc1	–	–	–	3.3µM	3.3µM	–
CCC(c1nnnn1Cc1ccc(OC)cc1)N1CCN(c2ccc(OC)cc2)CC1 (stereo not drawn)	–	–	–	–	–	–
Cc1ccc(-c2nc(-c3nccc4ccccc34)oc2-c2ccccc2)cc1	–	–	?	13µM	?	·
CCN(CC)CCCNC(=O)c1cc(-c2ccc(Cl)c(Cl)c2)on1	–	–	–	23µM	21µM	–
COc1ccc(-c2ccc(CN3C(CC(C)C)C(=O)N(Cc4cn(Cc5ccco5)nn4)CCS3(=O)=O)cc2)cc1 (stereo not drawn)	–	·	·	7.31µM	7.31µM	·
CCOc1ccccc1CNC(=O)CCn1cccn1	·	–	–	–	–	–
Cn1c(CCNC(=O)c2ccco2)nc2cc(NS(=O)(=O)c3ccccc3)ccc21	–	–	–	?	21µM	–
Cc1nc(C#N)c(N/N=C/c2c(F)cccc2Cl)o1	–	79µM	–	?	–	–
Cc1cc2nc(-c3ccc(OCc4ccc(F)cc4)cc3)cc(C(F)(F)F)n2n1	·	–	–	–	–	–
O=C(Nc1cccs1)Nc1cc(C(F)(F)F)ccc1Cl	·	–	–	16µM	?	–
Cc1cc2cc(CCNS(=O)(=O)c3ccc(Br)cc3)c(=O)[nH]c2cc1C	·	–	–	?	?	–
